The source of these data is PubChem BioAssay (Tox21).

Assay [1] is described as follows: qHTS assay to identify small molecule antagonists of the estrogen receptor alpha (ER-alpha) signaling pathway - cell viability counter screen (AID 743074; calls by dose curve;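 note: HEK293 cells carrying ER-alpha-UAS-bla reporter stimulated with 17beta-estradiol; nearly all actives have a fitted effect of over 45% in size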).
Assay [2] can be described thus: qHTS assay to identify small molecule antagonists of the estrogen receptor alpha (ER-alpha) signaling pathway using the BG1 cell line - cell viability counter screen (AID 743081).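 Note: compound given together with 17beta-estradiol as the ER stimulus; series mostly up to about 70 µM; nearly all actives have a fitted effect of over 45% in size.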
Assay [3] addresses Aromatase (Homo sapiens) (UniProt P11511). As to the kind of experiment: qHTS assay to identify aromatase inhibitors (AID 743083). Note: series mostly up to about 70 µM; nearly all actives have a fitted effect of over 55% in size. A general note: Quantitative high-throughput screening tests each substance at several concentrations.
A short description of assay [4]: qHTS assay to identify aromatase inhibitors - cell viability counter screen (AID 743084).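 Note: cells stimulated with testosterone during compound exposure; nearly all actives have a fitted effect of over 55% in size.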
The target of assay [5] is Aryl hydrocarbon receptor (Homo sapiens) (UniProt P35869). As to the kind of experiment: qHTS assay to identify small molecule that activate the aryl hydrocarbon receptor (AhR) signaling pathway (AID 743085).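 Note: HG2L7.5c1 human HepG2 liver cells with stably integrated DRE-driven firefly reporter; series mostly up to about 70 µM; nearly all actives have a fitted effect of over 15% in size.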 The gist of the method: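 AhR agonist activity is inferred from enhanced light output of a DRE-controlled firefly luciferase reporter in HepG2 cells, measured with ONE-Glo following 24 h treatment at 37C.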
Aryl hydrocarbon receptor (Homo sapiens), sequence (P35869 whole entry, looked up): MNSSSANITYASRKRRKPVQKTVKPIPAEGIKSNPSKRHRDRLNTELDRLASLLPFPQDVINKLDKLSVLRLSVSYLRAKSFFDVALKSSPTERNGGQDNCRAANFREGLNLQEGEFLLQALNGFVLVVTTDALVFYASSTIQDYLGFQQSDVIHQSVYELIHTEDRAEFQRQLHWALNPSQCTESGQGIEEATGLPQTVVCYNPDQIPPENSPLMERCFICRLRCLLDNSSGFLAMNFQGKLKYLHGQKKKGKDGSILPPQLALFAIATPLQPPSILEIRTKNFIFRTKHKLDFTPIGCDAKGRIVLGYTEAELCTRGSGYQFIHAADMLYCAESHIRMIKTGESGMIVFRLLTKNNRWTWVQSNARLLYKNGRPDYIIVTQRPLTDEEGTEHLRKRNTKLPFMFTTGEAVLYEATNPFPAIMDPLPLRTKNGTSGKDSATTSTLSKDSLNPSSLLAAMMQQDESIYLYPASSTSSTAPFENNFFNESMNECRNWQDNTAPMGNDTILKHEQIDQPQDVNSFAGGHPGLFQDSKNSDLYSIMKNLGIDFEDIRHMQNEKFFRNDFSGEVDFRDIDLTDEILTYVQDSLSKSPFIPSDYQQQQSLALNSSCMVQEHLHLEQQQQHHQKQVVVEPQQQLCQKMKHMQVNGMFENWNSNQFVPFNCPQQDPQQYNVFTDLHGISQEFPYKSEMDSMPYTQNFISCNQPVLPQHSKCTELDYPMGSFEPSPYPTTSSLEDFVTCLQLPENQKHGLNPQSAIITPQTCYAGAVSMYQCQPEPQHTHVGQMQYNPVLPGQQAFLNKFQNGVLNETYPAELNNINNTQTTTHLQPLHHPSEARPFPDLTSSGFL

A short description of assay [6]: qHTS assay to identify small molecule that activate the aryl hydrocarbon receptor (AhR) signaling pathway - cell viability counter screen (AID 743086).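 Note: HepG2 liver cells carrying the AhR DRE luciferase reporter; series mostly up to about 70 µM; nearly all actives have a fitted effect of over 45% in size.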 The gist of the method:
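HepG2-AhR-luc (HG2L7.5c1) cells, 4000/well, were preincubated 5 h at 37C, exposed to compound in qHTS format for 24 hr at 37C, then given CellTiter-Fluor for 30 min; viability was read as fluorescence in the reporter wells.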

Assay [7] in a line: qHTS assay to identify small molecule antagonists of the peroxisome proliferator-activated receptor gamma (PPARg) signaling pathway - cell viability counter screen (AID 743194). Note: nearly all actives have a fitted effect of over 55% in size. In outline:
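PPARg-UAS-bla HEK293H cells were plated, rested 5 h at 37 C, then treated with compounds plus rosiglitazone (50 nM final) for 17 h at 37 C; viability was then read by CellTiter-Glo luminescence after 30 min at room temperature.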

Assay [8] is described as follows: qHTS assay for small molecule agonists of the antioxidant response element (ARE) signaling pathway (AID 743202; active = well fitted activation curve with a large enough effect in the signal ratio in the repeat runs, not every such curve was filed as active; the % refers to the signal ratio; note: potency is the fitted concentration of half-maximal effect). In outline:
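Compounds delivered in DMSO to ARE-bla HepG2 cells (2,000 cells/well, pre-incubated 5 h) and left 16 h at 37 C. LiveBLAzer B/G FRET substrate then added for 2 h at RT before fluorescence reading.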

Assay [9] in a line: qHTS assay for small molecule agonists of the antioxidant response element (ARE) signaling pathway - cell viability counter screen (AID 743203; calls by dose curve; note: nearly all actives have a fitted effect of over 55% in size; note: potency is the fitted concentration of half-maximal effect). The gist of the method: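 Compounds in DMSO were pinned onto ARE-bla HepG2 cells plated 5 hrs earlier at 2,000 cells/well. Sixteen hours later at 37C/5% CO2, CellTiter-Glo was added and luminescence measured after 30 min at room temperature.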

Assay [10] can be described thus: qHTS assay for small molecule activators of the heat shock response signaling pathway - cell viability counter screen (AID 743209). Note: nearly all actives have a fitted effect of over 50% in size. In outline: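 Counter screen for cytotoxicity in HeLa HSE-bla reporter cells. Treatment was 5 h at 37 C; viability was detected by luminescent ATP assay (CellTiter-Glo) in the same wells as the beta-lactamase read.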
Assay [11] in a line: qHTS assay for small molecule activators of the heat shock response signaling pathway (AID 743210; active = well fitted activation curve with a large enough effect in the signal ratio in the repeat runs, with a control signal flat, not every such curve was filed as active; the % refers to the signal ratio;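 note: HeLa cells with beta-lactamase reporter driven by heat shock elements; series mostly up to about 63 µM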). The gist of the method:
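Reporter gene assay: HeLa cells stably bearing an HSE-bla construct, compound treatment 5 h at 37 C, LiveBLAzer substrate 2.5 h at RT, fluorescence intensity.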

Assay [12] is described as follows: qHTS assay to identify small molecule agonists of the peroxisome proliferator-activated receptor delta (PPARd) signaling pathway - cell viability counter screen (AID 743211). Note: nearly all actives have a fitted effect of over 55% in size. The gist of the method:
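qHTS cell viability: PPARd-bla HEK293H; 17 h cpd, 37C; CellTiter-Glo, luminescence at 30 min RT.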

The target of assay [13] is Estrogen receptor (Homo sapiens) (UniProt P03372). As to the kind of experiment: qHTS assay to identify small molecule antagonists of the estrogen receptor alpha (ER-alpha) signaling pathway (AID 743069; active = well fitted curve in the direction sought with a large enough effect in the signal ratio in the repeat runs, not every such curve was filed as active; the % refers to the signal ratio). The gist of the method:
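Estradiol-stimulated ER-alpha-UAS-bla HEK293 cells, 18 hr compound exposure at 37C. LiveBLAzer B/G substrate, 2 hr RT, fluorescence read.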

Assay [14] shares this target. As to the kind of experiment: qHTS assay to identify small molecule agonists of the estrogen receptor alpha (ER-alpha) signaling pathway (AID 743075; calls by dose curve;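 note: HEK293 GripTite cells with ER-alpha and UAS-driven beta-lactamase reporter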).
For assay [15] the target is unchanged. In words: qHTS assay to identify small molecule agonists of the estrogen receptor alpha (ER-alpha) signaling pathway using the BG1 cell line (AID 743079). Note: nearly all actives have a fitted effect of over 20% in size. Note: potency is the fitted concentration of half-maximal effect.
Assay [16] is described as follows: qHTS assay to identify small molecule antagonists of the estrogen receptor alpha (ER-alpha) signaling pathway using the BG1 cell line (AID 743080; calls by dose curve;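 note: BG1 cells stimulated with 17beta-estradiol alongside compound; series mostly up to about 70 µM; nearly all actives have a fitted effect of over 25% in size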). In outline:
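BG1-Luc-4E2 cells (endogenous full-length ER-alpha, stable 4×ERE-luciferase) were starved 5 days in phenol-red-free medium with 10% charcoal-stripped FBS, plated 24 h, then given compound plus 17beta-estradiol for 21.5 h at 37 C; ONE-Glo luminescence read after 30 min.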

Assay [17] has as its target Peroxisome proliferator-activated receptor gamma (Homo sapiens) (UniProt P37231). As to the kind of experiment: qHTS assay to identify small molecule agonists of the peroxisome proliferator-activated receptor gamma (PPARg) signaling pathway (AID 743094; active = well fitted activation curve with a large enough effect in the signal ratio in the repeat runs, not every such curve was filed as active; the % refers to the signal ratio). In outline: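 Following 5 h plating at 37C, PPARg-bla HEK293H cells receive compound or DMSO for 17 h; fluorescence intensity is recorded after LiveBLAzer B/G loading for 1 h at room temperature.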

Assay [18] has the same target. As to the kind of experiment: qHTS assay to identify small molecule antagonists of the peroxisome proliferator-activated receptor gamma (PPARg) signaling pathway (AID 743191; calls by dose curve; note: nearly all actives have a fitted effect of over 30% in size; note: potency is the fitted concentration of half-maximal effect). The gist of the method: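 GeneBLAzer PPARg UAS-bla HEK293H cells carrying a UAS-driven beta-lactamase reporter were plated at 3000 cells/well, preincubated 5 h at 37C, then given compound for 17 h at 37C; LiveBLAzer B/G FRET substrate was read after 1 h at room temperature.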

The subject of assay [19] is thyroid hormone receptor (rat, GH3 cells). In words: qHTS assay to identify small molecule agonists of the thyroid receptor (TR) signaling pathway (AID 743066; calls by dose curve).

Results filed as inconclusive are left out. A number with no mark means an inactive call. Activity calls are given as the source filed them. Unless noted, calls come from the whole dose curve; as a rule, active = well fitted curve in the direction sought with a large enough effect in the repeat runs; inconclusive = weak or mixed curves; inactive = no such curve, though single readings can be large; an effect the other way counts as inactive or inconclusive.

Estrogen receptor (Homo sapiens), sequence (P03372 whole entry, looked up): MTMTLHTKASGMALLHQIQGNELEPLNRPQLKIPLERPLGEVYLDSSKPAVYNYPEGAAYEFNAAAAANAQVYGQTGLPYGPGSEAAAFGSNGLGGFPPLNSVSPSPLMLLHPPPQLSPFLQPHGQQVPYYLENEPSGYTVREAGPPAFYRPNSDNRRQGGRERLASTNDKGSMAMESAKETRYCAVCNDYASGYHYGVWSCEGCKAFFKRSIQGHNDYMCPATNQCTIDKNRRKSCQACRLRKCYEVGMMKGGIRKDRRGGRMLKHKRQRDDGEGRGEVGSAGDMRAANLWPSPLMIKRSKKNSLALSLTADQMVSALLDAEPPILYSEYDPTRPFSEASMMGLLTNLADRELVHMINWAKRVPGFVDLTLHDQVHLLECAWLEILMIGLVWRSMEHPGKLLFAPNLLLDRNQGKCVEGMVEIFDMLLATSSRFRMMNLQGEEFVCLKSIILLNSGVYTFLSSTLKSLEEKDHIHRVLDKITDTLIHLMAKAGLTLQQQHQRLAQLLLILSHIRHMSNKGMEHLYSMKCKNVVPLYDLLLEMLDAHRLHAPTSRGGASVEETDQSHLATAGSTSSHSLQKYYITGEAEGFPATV
Aromatase (Homo sapiens), sequence (P11511 whole entry, looked up): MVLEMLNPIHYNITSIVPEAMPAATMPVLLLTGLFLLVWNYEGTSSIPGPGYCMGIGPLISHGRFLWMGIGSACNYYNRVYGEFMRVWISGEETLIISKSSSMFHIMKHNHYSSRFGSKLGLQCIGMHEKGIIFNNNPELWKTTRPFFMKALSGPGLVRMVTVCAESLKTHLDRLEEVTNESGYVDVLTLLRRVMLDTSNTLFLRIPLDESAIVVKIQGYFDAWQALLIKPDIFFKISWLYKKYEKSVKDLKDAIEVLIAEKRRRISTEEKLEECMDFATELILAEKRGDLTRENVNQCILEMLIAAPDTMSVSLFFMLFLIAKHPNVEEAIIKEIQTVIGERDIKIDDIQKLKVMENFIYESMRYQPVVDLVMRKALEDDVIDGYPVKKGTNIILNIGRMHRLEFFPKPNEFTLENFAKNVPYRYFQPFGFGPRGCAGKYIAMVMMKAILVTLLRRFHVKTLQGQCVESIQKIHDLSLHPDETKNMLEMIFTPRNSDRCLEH
Peroxisome proliferator-activated receptor gamma (Homo sapiens), sequence (P37231 whole entry, looked up): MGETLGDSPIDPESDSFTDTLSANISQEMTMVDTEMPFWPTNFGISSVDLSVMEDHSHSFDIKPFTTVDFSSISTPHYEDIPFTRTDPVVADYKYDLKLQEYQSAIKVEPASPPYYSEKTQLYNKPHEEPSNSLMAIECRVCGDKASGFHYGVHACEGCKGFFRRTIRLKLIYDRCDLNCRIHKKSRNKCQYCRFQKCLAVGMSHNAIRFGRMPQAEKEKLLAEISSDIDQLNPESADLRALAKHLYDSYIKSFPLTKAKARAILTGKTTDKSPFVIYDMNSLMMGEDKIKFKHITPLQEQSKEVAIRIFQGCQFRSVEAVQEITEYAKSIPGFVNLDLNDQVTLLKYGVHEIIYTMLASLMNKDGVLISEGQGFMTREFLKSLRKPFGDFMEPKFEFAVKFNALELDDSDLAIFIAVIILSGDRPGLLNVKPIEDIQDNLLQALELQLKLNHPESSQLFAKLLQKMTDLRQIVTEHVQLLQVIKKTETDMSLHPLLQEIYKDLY

Turning to `C1CCOC1`, the Potency result in assay [1], in assay [2], in assay [3], in assay [4], in assay [5] and in assay [7] was “inactive” each time. Moreover, the Potency result in assay [8], in assay [9], in assay [11] and in [12] was “inactive” each time. The compound was called inactive in assay [6] and in assay [10].
As to `O=C(O)c1cccc(Cl)c1Cl`, the Potency entry in [13], in assay [1], in assay [15], in assay [2], in [3] and in assay [4] was “inactive” in each case. In addition, the Potency entry in [5], in assay [17], in assay [18], in [7], in assay [8] and in assay [9] was “inactive” throughout. The Potency entry in [11] and in [12] was “inactive” each time. Further, the result in assay [14], in assay [16], in assay [6] and in assay [10] was inactive.
Regarding `CCCOCCC`, the Potency entry in assay [13], in assay [1], in assay [15], in assay [2], in [3] and in assay [4] was “inactive” each time. In addition, the Potency entry in assay [17], in assay [18], in [7], in [8], in assay [9] and in [11] was “inactive” each time. In addition, in assay [12], the Potency entry is “inactive”. The result in assay [14], in [16], in assay [6] and in assay [10] was inactive.
As for `CCc1cc2cc(OC)c(OC)cc2c(Cc2ccccc2)n1`, the Potency result in assay [7], in assay [8], in [9], in assay [11] and in assay [12] was “inactive” each time. Besides, the outcome in [10] was inactive.
As for `O=C(C(Cl)Cl)N1CCOC12CCCCC2`, the Potency result in [13], in assay [1], in [15], in assay [2], in assay [3] and in assay [5] was “inactive” each time. For the same compound, the Potency result in [17], in [7], in assay [9] and in assay [12] was “inactive” in each case. Further, the outcome in assay [14], in [16], in assay [6] and in [10] was inactive. Moreover, the Potency in assay [8] was 34.4 µM (active).
Consider `Cc1onc(-c2ccccc2)c1C(=O)Cl`, for which the Potency result in [18], in [7], in assay [8], in assay [9], in [11] and in [12] was “inactive” each time. The outcome in assay [10] was inactive.
With `O=C(O)C(=O)Cc1c[nH]c2ccccc12`, the Potency entry in [13], in assay [1], in assay [15], in [2], in assay [3] and in assay [4] was “inactive” each time. Moreover, the Potency entry in assay [17], in assay [18], in assay [7], in [9], in assay [11] and in [12] was “inactive” each time. The call in assay [14], in assay [6] and in assay [10] was inactive. Also, in assay [8], the Potency is 27.3 µM (active).
Consider `COc1cc(N)c(Cl)cc1C(=O)NC1CCN(Cc2ccccc2)CC1`, for which the Potency entry in assay [13], in assay [1], in assay [15], in [2], in assay [4] and in assay [5] was “inactive” in each case. Further, the Potency result in assay [17], in [18], in assay [7], in [8], in [9] and in assay [11] was “inactive” each time. For the same compound, the Potency entry in assay [12] was “inactive”. In addition, the call in [14], in assay [16], in assay [6] and in assay [10] was inactive.
Take `CC(Oc1c(Cl)cccc1Cl)C1=NCCN1` (stereo not given): the Potency entry in assay [18], in assay [7], in assay [9] and in assay [12] was “inactive” each time. The result in [10] was inactive.
In the case of `CCCCCCOc1ccc(N)cc1`, the compound was called inactive in [19], in assay [14] and in [6]. For the same compound, in [15], the Potency was 9.69 µM (active). Further, the Potency entry in assay [2], in assay [17], in [18], in [7], in assay [8] and in assay [11] was “inactive” throughout. In [12], the Potency entry is “inactive”.
For `CC(C)NC[C@@H](O)COc1cccc2ccccc12`, the compound was called inactive in [19], in assay [6] and in [10]. Also, the Potency result in assay [1], in assay [2], in [3], in assay [4], in assay [7] and in [9] was “inactive” in each case. Also, the Potency result in assay [11] is “inactive”.
As to `C[C@@H]1CN(c2c(F)c(N)c3c(=O)c(C(=O)O)cn(C4CC4)c3c2F)C[C@H](C)N1`, the Potency entry in assay [13], in assay [1], in assay [15], in assay [2], in assay [3] and in assay [4] was “inactive” each time. The Potency entry in [17], in [18], in assay [7], in assay [8], in [9] and in [11] was “inactive” throughout. Further, in [12], the Potency entry was “inactive”. Also, the compound was classed as inactive in assay [14], in assay [16], in [6] and in [10].
In the case of `NC(=O)NS(=O)(=O)c1ccc(Cl)cc1`, the Potency result in assay [18], in [7], in [8] and in [9] was “inactive” throughout. Also, the compound was classed as inactive in [10].
On to `Cc1nc(N)nc(N)c1-c1ccc(Cl)c(Cl)c1`, for which the Potency in assay [18] is 1.88 µM (active); in [9], 668 nM (active). In assay [10], the compound was called inactive. Also, the Potency entry in assay [11] and in assay [12] was “inactive” throughout.
Take `O=C(CCCl)NCc1ccccc1`: the Potency result in assay [18], in assay [7], in assay [8], in [9], in assay [11] and in assay [12] was “inactive” throughout. For the same compound, the call in [10] was inactive.
`CN(C)CC[C@@H](c1ccc(Cl)cc1)c1ccccn1`: the outcome in [19], in [6] and in [10] was inactive. Further, the Potency result in assay [7], in [8], in assay [9], in assay [11] and in assay [12] was “inactive” in each case.
For `COC(=O)/C=C(/C)N`, the Potency entry in assay [18], in assay [7], in assay [8], in assay [9], in [11] and in assay [12] was “inactive” each time. Further, the outcome in assay [10] was inactive.
Take `COc1ccccc1N1CCN(CCCNc2cc(=O)n(C)c(=O)n2C)CC1`: the Potency entry in assay [13], in assay [1], in assay [15], in assay [2], in assay [3] and in assay [4] was “inactive” throughout. For the same compound, the Potency result in assay [17], in assay [7], in assay [9], in assay [11] and in assay [12] was “inactive” each time. Besides, the result in assay [14], in assay [16], in assay [6] and in [10] was inactive.
As for `O=C(O[C@@H](C(=O)O)[C@@H](OC(=O)c1ccccc1)C(=O)O)c1ccccc1`, the Potency result in assay [13], in assay [1], in assay [15], in assay [2], in [3] and in assay [4] was “inactive” in each case. Moreover, the Potency result in assay [17], in assay [7], in assay [8], in assay [9], in assay [11] and in assay [12] was “inactive” in each case. In addition, the outcome in assay [14], in assay [16], in assay [6] and in [10] was inactive.
`Cc1cn([C@@H]2O[C@H](CO)[C@@H](O)[C@@H]2F)c(=O)[nH]c1=O`: the Potency result in assay [7], in [8], in assay [9], in [11] and in assay [12] was “inactive” each time. In addition, the call in assay [10] was inactive.
